According to PubChem BioAssay (NCI):
About 79,000 compounds went through this panel and 15% of them were active in at least one assay; those are over-represented in the sample as a whole. Unmarked numbers belong to inactive results. The source made the active and inactive calls. Cut-off read from the data, not from the text of the source: active = growth inhibition above about 70%; inactive = the rest.

Experiment: NCI Yeast Anticancer Drug Screen. Data for the rad50 strain (AID 155);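 note: 0% = growth of vehicle-only cultures of the same strain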
Settings: S. cerevisiae rad50 strain growth inhibition, hits give high values
Procedure: Growth inhibition of yeast strains with defined genetic alterations is measured as a screen for potential anti-cancer activity. Selected strains with alterations in DNA damage repair or cell cycle control were exposed to compounds and growth inhibition was measured relative to vehicle treated controls. The strain used in this assay is rad50

[1] = at 5.0 µM (retest, dose inferred, filed as 0.5)
[2] = at 50.0 µM (retest, dose inferred, filed as 5.0)

| Compound | growth inhibition [1] | growth inhibition [2] | growth inhibition (at 50.0 µM) |
| --- | --- | --- | --- |
| OC1CCN(c2c3ccccc3nc3ccccc23)CC1 | 21% | 85% (active) | 12.2% |
| CCOC(=O)c1[nH]cc(C)c1-c1ccc2c(-c3ccccc3)nc3ccccc3n12 | 5% | 65% | 44.8% |
| Brc1ccc(N=Nc2ccc(-c3ccc[cH-]3)cc2)cc1.[Fe+2].c1cc[cH-]c1 | 3% | -3% | 16.1% |
| CC(C)=CCC/C(C)=C/COC(=O)Nc1ccccc1 | -7% | -5% | 15.7% |
| O=c1c(Cc2c[nH]c3ccccc23)coc2ccccc12 | 0% | 95% (active) | 24.2% |
| Cc1cc(-c2ccccc2)c(C)c(-c2ccccc2)c1-c1ccccc1 | 5% | 4% | 74.6% (active) |
| C/C(=C/C(=O)/C=C/c1ccccc1)c1c(C)[nH]c2ccccc12 | -24% | -3% | 4.3% |
| N=C(N)Sc1ccc([N+](=O)[O-])cc1Cl | 45% | 94% (active) | 85.2% (active) |
| CC1(c2ccc(Cl)cc2)OC(=O)C(=Cc2ccc([N+](=O)[O-])s2)C(=O)O1 (configuration not stated) | 26% | 99% (active) | 51.5% |
| Cc1ccc(Oc2ccc(C(=O)C(CN(C)C)CN(C)C)cc2)cc1 | 93% (active) | 98% (active) | 92.1% (active) |
| CC(=O)C(=C(I)I)c1ccccc1 | -20% | 71% (active) | 51.6% |
| CSc1cc(Cl)c(C)cc1S(=O)(=O)NC(=O)Nc1ccc(Cl)cc1 | 25% | 97% (active) | 99.1% (active) |
| CCCCC(O)(c1ccc2nc(NC(=O)OC)[nH]c2c1)c1cccs1 (configuration not stated) | -7% | 58% | 7.8% |
| COc1ccc(/C=N/n2c(C)nc3c(sc(=S)n3-c3ccccc3)c2=O)cc1 | 3% | -12% | 13.6% |
